Activity change, negative = inhibition, max response and outcome data for 10 molecules are collected here from PubChem BioAssay (NCATS).

A short description of experiment [1]: qHTS Assay for Lipid Storage Modulators (AID 1519). As to Activity change, negative = inhibition: % is scaled to controls: 0 for no effect and ±100 for the full control effect. The following applies: Drosophila S3 cells, BODIPY lipid droplet/cell ratio, laser cytometry, cells loaded with oleic acid. The essentials:
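Cells seeded at 5,000 per well were treated with compounds over a concentration series and loaded with oleic acid (400 uM, as added). Lipid droplet fluorescence (488 nm excitation, 500-530 nm channel) was read by laser-scanning cytometry and normalized to 20 uM Triacsin C.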
(In qHTS, concentration-response curves come from the screen itself.)

Experiment [2] can be described thus: Cytometric Cell-Based qHTS for Inhibitors of the mTORC1 Signaling Pathway in MEF (Tsc2-/-, p53-/-) Cells (AID 2660; active = well fitted curve in the direction sought with a large enough effect; an effect the other way counts as inactive or inconclusive;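 also: percent of cells above a phospho-rpS6 to PI ratio cutoff in each well; plate controls were DMSO for no effect and rapamycin for full effect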). The settings on record: mTORC1 pathway cytometry; series mostly up to 38.3 µM. The essentials:
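Immunofluorescence qHTS of rpS6 Ser235/236 phosphorylation: MEFs (Tsc2-/-, p53-/-) treated 24 h, 37 C, in DMEM + 10% FBS. Alexa-488 signal normalized to PI count, referenced to rapamycin (7.5 nM) and DMSO; PI cell number recorded for viability.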

Experiment [3] is described as follows: High Content Imaging Cell-Based qHTS for Inhibitors of the mTORC1 Signaling Pathway in MEF (Tsc2-/-, p53-/-) Cells (AID 2666; active = well fitted curve in the direction sought with a large enough effect; an effect the other way counts as inactive or inconclusive;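 also: percent of cells scored positive for phospho-rpS6 Ser235/236 immunostaining by imaging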). The following applies: at 38.3 µM (top of the series). The essentials:
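Phospho-rpS6 (Ser235/236) immunofluorescence, normalized and scored as % positive cells using rapamycin and DMSO controls, was read in empty-vector Tsc2-/-, p53-/- MEFs after 24 h compound exposure at 37 C; propidium iodide counted cells.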

Experiment [4] can be described thus: High Content Imaging Cell-Based qHTS for Inhibitors of the mTORC1 Signaling Pathway in MEF Cells (AID 2667; active = well fitted curve in the direction sought with a large enough effect; an effect the other way counts as inactive or inconclusive;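 also: Tsc2-/- p53-/- MEFs stably re-expressing wild-type Tsc2 exposed 24 h; plate controls were DMSO wells for no effect and rapamycin control wells for full effect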). The following applies: series mostly up to 38.3 µM. The essentials: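 WT MEFs (Tsc2-/-, p53-/- re-expressing Tsc2), in DMEM + 10% FBS, were treated with compound for 24 h at 37 C. Cells were then fixed and stained for phospho-rpS6 Ser235/236 with propidium iodide as cell count. Values are % positive cells, with thresholds set against rapamycin-treated cells.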

In experiment [5] the target is Ubiquitin carboxyl-terminal hydrolase 2 (Homo sapiens) (UniProt O75604). Briefly: qHTS Validation Assay for Inhibitors of Ubiquitin-specific Protease USP2a Using CHOP2 as the Reporter (AID 463106; active = well fitted curve in the direction sought with a large enough effect; an effect the other way counts as inactive or inconclusive;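 also: plate controls were DMSO for no effect and full inhibition by NEM for full effect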). The following applies: USP2a cleavage of CHOP2 reporter, enzymatic; series mostly up to 38.3 µM. In a few lines:
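USP2 core (10 nM final) was preincubated with compound 30 min at RT in pH 8.0 Tris/CaCl2/beta-ME/CHAPS buffer. Ub-CHOP2 and reporter substrate (25 nM final each) were then added, with fluorescence (Ex 485/Em 531) read after 60 min. Data were normalized to NEM full inhibition and fitted to concentration-response curves.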

Setting [6] is: measured here: cell count channel max response.
Setting [7] is: measured here: lipid channel max response.

Several values for one entry are separate records, joined by “and”; a condition that tells them apart may be missing. Equal values may be shown once. Records with an inconclusive call do not appear. Activity calls are given as the source filed them. Unless noted, calls follow the shape of the full dose curve.

Ubiquitin carboxyl-terminal hydrolase 2 (Homo sapiens), sequence (O75604 whole entry, looked up): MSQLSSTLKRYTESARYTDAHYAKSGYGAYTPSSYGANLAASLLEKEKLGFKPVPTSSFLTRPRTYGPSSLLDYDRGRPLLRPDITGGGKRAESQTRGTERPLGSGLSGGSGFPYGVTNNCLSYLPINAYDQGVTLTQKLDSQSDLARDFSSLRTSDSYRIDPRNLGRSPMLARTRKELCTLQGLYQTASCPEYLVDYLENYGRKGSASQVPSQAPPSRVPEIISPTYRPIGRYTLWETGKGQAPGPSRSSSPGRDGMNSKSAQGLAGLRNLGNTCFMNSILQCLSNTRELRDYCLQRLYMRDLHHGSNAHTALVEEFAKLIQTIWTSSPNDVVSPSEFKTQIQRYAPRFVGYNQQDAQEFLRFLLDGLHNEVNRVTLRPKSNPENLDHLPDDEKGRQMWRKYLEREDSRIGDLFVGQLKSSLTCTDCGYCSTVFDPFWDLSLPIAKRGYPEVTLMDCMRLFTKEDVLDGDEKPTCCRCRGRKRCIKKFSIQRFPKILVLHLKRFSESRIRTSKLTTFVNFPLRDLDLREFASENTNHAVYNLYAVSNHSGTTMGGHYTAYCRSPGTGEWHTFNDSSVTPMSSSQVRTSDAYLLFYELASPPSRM

As for `CCC(c1ccc(O)cc1)C(CC)c1ccc(O)cc1` (stereo not drawn), the activity change, negative = inhibition in experiment [1] (at 57.5 µM (top of the series)) was 9.03% (inactive). In addition, the results for the max response in experiment [1] (setting [6]) and in experiment [1] (setting [7]) were 10.5% and 25.1%, respectively.
As to `C=CCc1cccc(C=NNC(=O)CN2CCN(Cc3ccccc3)CC2)c1O`, the molecule was called inactive in experiment [2], in experiment [3], in experiment [4] and in experiment [5].
In the case of `COc1ccc2ccc(=O)oc2c1CC=C(C)C`, the activity change, negative = inhibition in experiment [1] (at 57.5 µM (top of the series)) is 9.52% (inactive). Further, the max response in experiment [1] (setting [6]) was 4.48%; in experiment [1] (setting [7]), 16.7%.
With `Cc1cc2nc3c(=O)[nH]c(=O)nc-3n(CC(O)C(O)C(O)CO)c2cc1C` (stereo not drawn), the activity change, negative = inhibition was 0.295% (inactive) in experiment [1] (at 25.7 µM (top of the series)); 10.9% (inactive) and -20.1% (inactive) in experiment [1] (at 57.5 µM (top of the series)). For the same molecule, the max response is 2.32% and -7.87% and -11.2% in experiment [1] (setting [6]); 0.677% and 3.75% and -34% in experiment [1] (setting [7]).
With `NCC1CCC(C(=O)O)CC1` (stereo not drawn), the results for the activity change, negative = inhibition in experiment [1] (at 25.7 µM (top of the series)) and in experiment [1] (at 57.5 µM (top of the series)) were -1.26% (inactive) and 6.78% (inactive), respectively. Further, the max response is -0.272% and 28.1% in experiment [1] (setting [6]); -2.41% and 39.3% in experiment [1] (setting [7]).
On to `NS(=O)(=O)c1cc(Cl)c(Cl)c(S(N)(=O)=O)c1`, for which, in experiment [1] (at 25.7 µM (top of the series)), the activity change, negative = inhibition is -3.46% (inactive). The max response in experiment [1] (setting [6]) was -9.93%; in experiment [1] (setting [7]), -12.7%.
In the same order, the values of `CN[C@H]1[C@@H](O[C@@H]2[C@H](O[C@@H]3[C@@H](O)[C@@H](O)[C@@H](N=C(N)N)[C@@H](O)[C@@H]3N=C(N)N)O[C@H](C)[C@@]2(O)C=O)O[C@@H](CO)[C@@H](O)[C@H]1O` are -5.41% (inactive), 12.5% and 7.05%.
In the same order, the values of `CCC(=C(CC)c1ccc(O)cc1)c1ccc(O)cc1` are -5.29% (inactive), -17.8% and -23.1%.
In the case of `Nc1ccn([C@@H]2O[C@H](CO)[C@@H](O)[C@H]2O)c(=O)n1`, the activity change, negative = inhibition in experiment [1] (at 57.5 µM (top of the series)) was -3.18% (inactive). The results for the max response in experiment [1] (setting [6]) and in experiment [1] (setting [7]) were -16.3% and -19.1%, respectively.
In the same order, the values of `OC(c1cc(C(F)(F)F)nc2c(C(F)(F)F)cccc12)C1CCCCN1` (stereo not drawn) are 2.49% (inactive), 6.15% and 10.3%.
